Measurements as given in PubChem BioAssay (NCATS).
Inconclusive results are not listed. Activity calls are given as the source filed them. The call rests on the fitted dose curve; in most records, active means well fitted inhibition curve with a large enough effect; inconclusive means small, poorly fitted or top-dose-only effect; inactive means flat fitted curve, though single readings scatter.

Experiments:
Experiment in all cases: qHTS profiling for inhibitors of Plasmodium falciparum proliferation (AID 504749); further: nearly all actives have a fitted effect of over 60% in size
Conditions in all cases: P. falciparum in erythrocytes, SYBR Green DNA, 72 h; series mostly up to 28.7 µM
[1] = system: CP286
Method in brief: (§1)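 Quantitative HTS: compounds pinned into medium, infected erythrocytes added (0.3% parasitemia, 2.5% hematocrit), 72 h culture at 37 C under 5% CO2. Saponin/Triton lysis with SYBR Green I, overnight RT, then fluorescence read.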

[2] = system: CP291
Method in brief: as §1

[3] = system: CP297
Method in brief: as §1

[4] = system: CP305
Method in brief: as §1

[5] = system: CP315
Method in brief: as §1

[6] = system: CP325
Method in brief: as §1

[7] = system: CP329
Method in brief: as §1

[8] = system: CP335
Method in brief: as §1

[9] = system: DFO2036
Method in brief: as §1

[10] = system: DIV14
Method in brief: as §1

[11] = system: DIV17
Method in brief: as §1

[12] = system: DIV30
Method in brief: as §1

[13] = system: Dd2
Method in brief: as §1

[14] = system: ECU
Method in brief: as §1

[15] = system: FAB9
Method in brief: as §1

[16] = system: GB4
Method in brief: as §1

[17] = system: HB3
Method in brief: as §1

[18] = system: ICS
Method in brief: as §1

[19] = system: JCK
Method in brief: as §1

[20] = system: N140
Method in brief: as §1

Measured: Potency
Potency means the concentration at half of the fitted maximal effect.

Cc1ccc(S(=O)(=O)NC(=O)NN2CCCCCC2)cc1
inactive: all assays above

CC(N=C(NC#N)Nc1ccncc1)C(C)(C)C (configuration not stated)
inactive: all assays above

NC(=O)N1c2ccccc2C=Cc2ccccc21
inactive: all assays above

NC(=O)c1cn(Cc2c(F)cccc2F)nn1
inactive: all assays above

C[N+](C)(C)CCOC(N)=O
inactive: all assays above

O=C(O)CCCCCCCC(=O)O
inactive: all assays above

COCC(=O)O[C@]1(CCN(C)CCCc2nc3ccccc3[nH]2)CCc2cc(F)ccc2[C@@H]1C(C)C
active: [1] 1.58 µM | [2] 4.78 µM | [3] 0.849 µM | [4] 6.01 µM | [5] 6.75 µM | [6] 6.75 µM | [7] 4.78 µM | [8] 1.9 µM | [9] 1.26 µM | [10] 0.953 µM | [11] 0.601 µM | [12] 3.38 µM | [13] 0.224 µM | [14] 4.47 µM | [15] 10 µM | [16] 0.151 µM | [17] 7.94 µM | [18] 1.78 µM | [19] 7.94 µM | [20] 0.562 µM

O=C(O)CP(=O)(O)O
inactive: all assays above

COc1cc2c(cc1OC)-c1cc(=Nc3c(C)cc(C)cc3C)n(C)c(=O)n1CC2
active: [1] 2 µM | [2] 2.13 µM | [3] 5.36 µM | [4] 3.79 µM | [5] 6.75 µM | [6] 4.26 µM | [7] 4.78 µM | [8] 4.26 µM | [9] 3.55 µM | [10] 3.01 µM | [11] 3.38 µM | [12] 6.01 µM | [13] 7.94 µM | [14] 5.01 µM | [15] 3.98 µM | [16] 2.69 µM | [17] 7.08 µM | [18] 1.78 µM | [19] 5.62 µM | [20] 3.16 µM

CC(C(=O)O)c1ccc(CC2CCCC2=O)cc1 (configuration not stated)
inactive: all assays above

CC(C)(Oc1ccc(CCNC(=O)c2ccc(Cl)cc2)cc1)C(=O)O
inactive: all assays above

NC(=O)c1ncn([C@@H]2O[C@H](CO)[C@@H](O)[C@H]2O)c1O
inactive: all assays above

CCn1ccnc1CC1COc2ccccc2O1 (configuration not stated)
inactive: all assays above

CCn1cc(C(=O)O)c(=O)c2cc3c(cc21)OCO3
not listed: [11]
inactive: all other assays above

Cc1ccc(Cl)c(Nc2ccccc2C(=O)O)c1Cl
not listed: [5]
inactive: all other assays above

CNC1(C)C2CCC(C2)C1(C)C (configuration not stated)
active: [16] 10.7 µM
not listed: [8] | [13]
inactive: all other assays above

CN1CCN(C2=Nc3ccccc3Oc3ccc(Cl)cc32)CC1
not listed: [16] | [18]
inactive: all other assays above

CCNC(=O)N1CCN(CCCC(c2ccc(F)cc2)c2ccc(F)cc2)CC1
active: [1] 2.24 µM | [2] 6.01 µM | [3] 6.01 µM | [4] 6.01 µM | [5] 6.75 µM | [6] 2.13 µM | [8] 1.9 µM | [9] 2.51 µM | [10] 7.57 µM | [11] 13.5 µM | [12] 6.75 µM | [13] 2 µM | [14] 2.51 µM | [15] 3.98 µM | [16] 10.7 µM | [17] 4.47 µM | [18] 2.82 µM | [19] 10 µM | [20] 2.82 µM

OCCN1CCN(CCCN2c3ccccc3C=Cc3ccccc32)CC1
active: [1] 7.08 µM | [2] 12 µM | [3] 12 µM | [4] 10.7 µM | [6] 8.49 µM | [8] 6.75 µM | [9] 11.2 µM | [10] 1.2 µM | [11] 1.69 µM | [12] 6.75 µM | [13] 4.47 µM | [14] 2.82 µM | [16] 6.75 µM | [17] 8.91 µM | [18] 4.47 µM | [20] 3.55 µM

NC1=NCC2c3ccccc3Cc3ccccc3N12 (configuration not stated)
active: [11] 13.5 µM
not listed: [7] | [8] | [10] | [16] | [18]
inactive: all other assays above

COC(=O)C1=C(C)NC(C)=C(C(=O)OC(C)(C)CN(C)CCC(c2ccccc2)c2ccccc2)C1c1cccc([N+](=O)[O-])c1 (configuration not stated)
active: [1] 2.51 µM | [2] 3.79 µM | [3] 3.79 µM | [4] 5.36 µM | [5] 4.26 µM | [6] 6.01 µM | [7] 3.79 µM | [8] 1.51 µM | [9] 3.55 µM | [10] 3.79 µM | [11] 3.38 µM | [12] 4.78 µM | [13] 2.24 µM | [14] 3.16 µM | [16] 2.13 µM | [17] 3.16 µM | [18] 2 µM | [20] 2.51 µM

CCCOc1ccccc1-c1nc2n[nH]nc2c(=O)[nH]1
not listed: [8] | [18]
inactive: all other assays above

Cc1cc(C)c(/C=C2\C(=O)Nc3ccccc32)[nH]1
not listed: [18]
inactive: all other assays above

CCCN(CCC)CCc1cccc2c1CC(=O)N2
not listed: [8]
inactive: all other assays above

C#CCN(C)CCCOc1ccc(Cl)cc1Cl
not listed: [11]
inactive: all other assays above

O=C(O)CN(CCOCCOCCN(CC(=O)O)CC(=O)O)CC(=O)O
inactive: all assays above

C[N+](C)(C)CCOC(=O)CCC(=O)OCC[N+](C)(C)C
inactive: all assays above
